Inconclusive results are not listed. Active and inactive are the calls of the source. Calls come from the whole dose curve; as a rule, active = well fitted inhibition curve with a large enough effect; inconclusive = small, poorly fitted or top-dose-only effect; inactive = flat fitted curve, though single readings scatter.

The test concerns 6-phosphofructokinase (Trypanosoma brucei). Put plainly: Confirmatory Assay to Find Inhibitors of T. brucei phosphofructokinase: High ATP. Particulars: T. brucei PFK, Kinase-Glo luminescence; series mostly up to 57.5 µM; activity, negative = inhibition: at the top concentration. From the text:
Various species of the protozoan family Trypanosomatidae are responsible for a range of serious human diseases in tropical and subtropical areas of the world. […] Many of the disorders caused by trypanosomatids are fatal if left untreated, but most currently used drugs are inefficient and toxic. […] Oxidative metabolism involving the mitochondrial tricarboxylic acid cycle and oxidative phosphorylation are repressed in these parasites, and recent RNA interference (RNAi) experiments have shown that even partial depletion of certain individual glycolytic enzymes can lead to the death of cultured parasites. One such glycolytic enzyme, phosphofructokinase (PFK), catalyzes the formation of fructose-1,6-bisphosphate (F1,6BP) and ADP from fructose-6-phosphate (F6P) and ATP, and in many metabolic circumstances makes an important contribution to the control of flux through the glycolytic pathway. As a specific glycolytic target, PFK is particularly attractive as it catalyzes the first irreversible step in glycolysis, and structural and kinetic studies have shown very substantial and essential differences from corresponding host enzymes, allowing for the discovery of parasite-selective inhibitors. A luminescent secondary assay was also performed that used luciferase-based nucleotide detection ([…]) similar to the qHTS, but that alternatively used saturating concentrations (10x Km concentrations) of ATP or F6P to determine if inhibitor potencies were shifted due to particular substrate competition. […] NIH Molecular Libraries Probe Production Network [MLPCN] NIH Chemical Genomics Center [NCGC] Grant: 1 R03 MH092153-01 PI Name: Malcolm Walkinshaw, University of Edinburgh
Substrate buffer was dispensed into white, solid 1536-well plates at 3 uL/well in 0.1M triethanolamine (TEA) buffer, pH 8.0, containing final concentrations of 5 mM MgCl2 and 0.01% Tween20. Standard substrate buffer contained 0.5mM fructose-6-phosphate (F6P) and 0.1mM ATP, high ATP substrate buffer contained 0.5mM fructose-6-phosphate (F6P) and 1mM ATP, high F6P substrate buffer contained 5mM fructose-6-phosphate (F6P) and 0.1mM ATP, and high ATP/F6P buffer contained 5mM fructose-6-phosphate (F6P) and 1mM ATP. Then, 23nl of compounds or DMSO were delivered to each well using a pin tool. One uL of T. brucei PFK (0.1M TEA, 0.01% Tween20, 0.1% bovine serum albumin (BSA) and 1.25nM PFK, final concentrations) was then dispensed, and plates were incubated at room temperature for 45 min. The luminescent detection reagent, Kinase-Glo Plus (Promega), was then added at 2ul/well and incubated for ten minutes at room temperature. The plates were measured on a ViewLux plate reader for luminescent signal using a clear filter with a one second exposure. The %Activity was determined from the corrected luminescence values. 1x (1.25nM) and 0x PFK enzyme controls (untreated) were included to normalize %Activity of identified inhibitors; 0x enzyme values corresponded to 100%Activity (full inhibition), while 1x PFK enzyme values were used to normalize 0% Activity (no inhibition).
A general note: Kinase-Glo measures the ATP left after a reaction by luminescence.
`Cc1cc(NS(=O)(=O)c2ccc(NC(=O)Cc3ccc(Cl)c(C(F)(F)F)c3)cc2)no1`: the Potency is 0.919 µM (active).
Regarding `Cc1cc(NS(=O)(=O)c2cccc(NC(=O)Cc3ccc(Cl)c(Cl)c3)c2)no1`, the Potency was 18.3 µM (active).
Same read-out and setting: to `Cc1cc(NS(=O)(=O)c2ccc(NC(=O)Cc3ccc4ccccc4c3)cc2)no1` belongs 5.8 µM (active).
Consider `Cc1cc(NC(=O)c2ccc(NC(=O)Cc3ccc(Cl)c(Cl)c3)cc2)no1`, for which the “activity, negative = inhibition” value is -7.03% (inactive).
`Cc1cc(NS(=O)(=O)c2ccc(NC(=O)Cc3ccc(Cl)c(Cl)c3)cc2)no1`: the Potency is 0.517 µM (active).
With `O=C(Cc1ccc(Cl)c(Cl)c1)Nc1ccc(S(=O)(=O)Nc2cncnc2)cc1`, the Potency is 1.3 µM (active).
In the case of `O=C(Cc1ccc(Cl)c(Cl)c1)Nc1ccc(S(=O)(=O)Nc2ccc(C(=O)O)cc2)cc1`, the Potency was 0.919 µM (active).
For the molecule `CCOC(=O)c1cccc(NS(=O)(=O)c2ccc(NC(=O)Cc3ccc(Cl)c(Cl)c3)cc2)c1`, the “activity, negative = inhibition” value was -7.44% (inactive).
With `Cc1cc(NC(=O)c2csc(NC(=O)Cc3ccc(Cl)c(Cl)c3)n2)no1`, the “activity, negative = inhibition” value was -29.8% (inactive).
`Cc1cc(NS(=O)(=O)c2ccc(NC(=O)Cc3ccc(C)c(C)c3)cc2)no1`: the Potency is 18.3 µM (active).
With `Cc1cc(NS(=O)(=O)c2ccc(NC(=O)Cc3ccc(Cl)c(F)c3)cc2)no1`, the Potency was 1.03 µM (active).
Still for that read-out and setting: the same measure for `Cc1cc(NS(=O)(=O)c2ccc(N(C)C(=O)Cc3ccc(Cl)c(Cl)c3)cc2)no1`: 1.3 µM (active); for `Cc1cc(NS(=O)(=O)c2ccc(NC(=O)Cc3cccc(Cl)c3)cc2)no1`: 6.51 µM (active).
For `O=C(Cc1ccc(Cl)c(Cl)c1)Nc1ccc(S(=O)(=O)Nc2ccn[nH]2)cc1`, the Potency was 0.73 µM (active).
As for `Cc1cc(NS(=O)(=O)c2ccc(NC(=O)CCc3ccc(Cl)c(Cl)c3)cc2)no1`, the Potency is 16.3 µM (active).
Take `COc1ccc(CC(=O)Nc2ccc(S(=O)(=O)Nc3cc(C)on3)cc2)cc1OC`: the “activity, negative = inhibition” value was 4.22% (inactive).
`Cc1cc(NS(=O)(=O)c2ccc(NC(=O)Cc3ccc(Cl)cc3Cl)cc2)no1`: the Potency is 6.51 µM (active).
Consider `Cc1cc(NS(=O)(=O)Cc2ccc(NC(=O)Cc3ccc(Cl)c(Cl)c3)cc2)no1`, for which the Potency was 4.11 µM (active).
`Cc1cc(NS(=O)(=O)c2ccc(NC(=O)Cc3ccc(Cl)c(Cl)c3)cc2)on1`: the Potency was 0.517 µM (active).
With `O=C(Cc1ccc(Cl)c(Cl)c1)Nc1ccc(S(=O)(=O)Nc2cccc(O)c2)cc1`, the Potency is 2.91 µM (active).
For `Cc1cc(NS(=O)(=O)c2ccc(NC(=O)Cc3ccc(Cl)cc3)cc2)no1`, the Potency is 2.91 µM (active).
The same measure, in the same setting: the same measure for `Cc1cc(NS(=O)(=O)c2ccc(NCCc3ccc(Cl)c(Cl)c3)cc2)no1`: 16.3 µM (active); for `Cc1cc(N[S+](=O)([O-])c2ccc3cc(NC(=O)Cc4ccc(Cl)c(Cl)c4)ccc3c2)no1`: 6.51 µM (active).
The same measure, in the same setting: the same measure for `Cc1cc(NS(=O)(=O)c2ccc(C(=O)NCc3ccc(Cl)c(Cl)c3)cc2)no1`: 4.61 µM (active); for `O=C(Cc1ccc(Cl)c(Cl)c1)Nc1ccc(S(=O)(=O)Nc2cccc(C(=O)O)c2)cc1`: 1.03 µM (active).
As for `Cc1cc(N[S+](=O)([O-])c2ccc(NC(=O)Cc3ccc(Cl)nc3)cc2)no1`, the Potency was 18.3 µM (active).
For the molecule `O=C(Cc1ccc(Cl)c(Cl)c1)Nc1ccc(S(=O)(=O)Nc2ccon2)cc1`, the Potency was 0.326 µM (active).
For the molecule `Cc1cc(N(C)S(=O)(=O)c2ccc(NC(=O)Cc3ccc(Cl)c(Cl)c3)cc2)no1`, the Potency was 3.26 µM (active).
As to `CN(C)c1cccc(NS(=O)(=O)c2ccc(NC(=O)Cc3ccc(Cl)c(Cl)c3)cc2)c1`, the Potency is 23.1 µM (active).
For `O=C(Cc1ccc(Cl)c(Cl)c1)Nc1ccc(S(=O)(=O)Nc2ccccc2)cc1`, the Potency is 13 µM (active).
In the case of `Cc1cc(NS(=O)(=O)c2ccc(NC(=O)Cc3ccc(C)c(F)c3)cc2)no1`, the Potency was 8.19 µM (active).
In the case of `COc1ccc(CC(=O)Nc2ccc(S(=O)(=O)Nc3cc(C)on3)cc2)cc1C`, the “activity, negative = inhibition” value is -20.3% (inactive).
For the molecule `Cc1cc(NS(=O)(=O)c2ccc(NC(=O)Cc3ccc(Cl)c(Cl)c3)cc2)n(C)n1`, the Potency is 1.83 µM (active).
Take `O=C(Cc1ccc(Cl)c(Cl)c1)Nc1ccc(S(=O)(=O)O)cc1`: the Potency is 1.03 µM (active).
